Hit rate of the full screen: of about 63,000 compounds, about 1,100 (1.7%) were called active. No stated cut-off is given here; in the data, active means cytotoxicity above about 50%; inactive means the rest. The full list was thinned out, with actives kept by preference. Potency and affinity values are given separately.
Assay: HPDE-C7 pancreatic duct cell viability loss – fluorescence, HTS (AID 430);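 further: cells exposed to compound for 48 hours before viability readout; 0% = vehicle and 100% = reference cytotoxic drug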
Settings: HPDE-C7 pancreatic duct cells viability, at 10 µM, stronger effect = higher value
In the case of `COC(=O)c1ccccc1NC(=O)c1nc2nc(C)cc(C)n2n1`, the cytotoxicity is reported as 8.9% (inactive).
For `CC1Cc2cc(C(=O)O)ccc2O1` (configuration not stated), the cytotoxicity was -26.7% (inactive).
With `Nc1nnnn1/N=C/c1cccc(Oc2ccccc2)c1` the cytotoxicity was -9.6% (inactive).
For `COc1ccc(CCC(=O)NCc2ccco2)cc1`, the cytotoxicity was -5.5% (inactive).
With `CC(C)Cn1c(CN2CCN(c3ccccc3F)CC2)nc2c1c(=O)[nH]c(=O)n2C` the cytotoxicity was -0.6% (inactive).
For `O=c1c2ccccc2nc(SCc2cc(F)cc3c2OCOC3)n1Cc1ccco1`, the cytotoxicity was -2.2% (inactive).
In the case of `CC(OC1=CC(=O)CCC1)C(=O)c1ccccc1` (configuration not stated), the cytotoxicity is reported as -4.7% (inactive).
For `Cn1c(NCc2ccco2)nc2c1c(=O)n(Cc1ccc(Cl)c(Cl)c1)c(=O)n2C`, the cytotoxicity was 8% (inactive).
In the case of `CC(=O)Nc1cccc(NC(=O)CSc2ncc(-c3ccc(Cl)cc3)n2Cc2ccco2)c1`, the cytotoxicity is reported as 64% (active).
In the case of `COc1ccccc1NC(=O)CN1CCN(Cc2ccccc2)CC1`, the cytotoxicity is reported as 3% (inactive).
For `CCCCn1c(=O)[nH]c(=O)c2c1nc(COC(=O)c1c(C)noc1C)n2CCC`, the cytotoxicity was -7% (inactive).
In the case of `O=S(=O)(c1ccc2ccccc2c1)N1CCCCC1`, the cytotoxicity is reported as -5.5% (inactive).
With `CC(C)CNc1nc(Oc2ccc(=O)n(C)n2)nc(N2CCOCC2)n1` the cytotoxicity was -7.6% (inactive).
In the case of `CCN(CC)S(=O)(=O)c1ccc(-c2nnc(SCC(=O)c3ccc(OC)cc3)o2)cc1`, the cytotoxicity is reported as -7.3% (inactive).
In the case of `CC1(C)c2ssc(=S)c2-c2ccccc2N1C(=O)c1ccco1`, the cytotoxicity is reported as -13.6% (inactive).
For `CCOC(=O)c1ccccc1NC(=O)Cn1c(-c2nonc2N)nc2ccccc21`, the cytotoxicity was 67.8% (active).
With `COc1ccc(S(=O)(=O)N(C)CC(=O)N2CCCCCC2)cc1OC` the cytotoxicity was -2.9% (inactive).
With `CN1CCN(S(=O)(=O)c2ccc(NC(=O)c3cccs3)cc2)CC1` the cytotoxicity was -7.7% (inactive).
With `COc1ccccc1-n1c(=O)oc2ccc(Cl)cc2c1=O` the cytotoxicity was 59.7% (active).
With `O=C(c1ccc2c(=O)n(-c3ccccc3)c(=O)[nH]c2c1)N1CCCCC1` the cytotoxicity was -2.4% (inactive).
In the case of `c1ccc(-c2nn3c(Cn4nnc5ccccc54)nnc3s2)nc1`, the cytotoxicity is reported as -48.7% (inactive).
In the case of `COc1ccc(N2CCN(CC(O)c3c[nH]c4ccc(OC)cc34)CC2C)cc1` (configuration not stated), the cytotoxicity is reported as 41.3% (inactive).
With `Oc1ccc2ccccc2c1C=NC12CN3CCN(CN(C3)C1)C2` the cytotoxicity was 0.3% (inactive).
With `CCOC(=O)c1cc(NC(=O)Nc2ccc(OC)c(OC)c2)c(C)nc1C` the cytotoxicity was 5.7% (inactive).
With `Cc1ccc(NC(=O)N2CCC(C(=O)NCCC3=CCCCC3)CC2)cc1` the cytotoxicity was -6.2% (inactive).
With `COc1ccc(C2=CC(c3sccc3C)n3nnnc3N2)cc1` (configuration not stated) the cytotoxicity was 12.4% (inactive).
In the case of `CCOC(=O)c1cn(CC)c2cc(N3CCCCC3)c(F)cc2c1=O`, the cytotoxicity is reported as 3.7% (inactive).
For `Cc1cc(C)n(-c2cccc3cccnc23)n1`, the cytotoxicity was -7% (inactive).
With `COc1cc(C(=O)NCc2nnc(SCC(=O)N3CCC(C)CC3)o2)cc(OC)c1OC` the cytotoxicity was -2.5% (inactive).
In the case of `Cc1ccc(C(C(=O)NC2CCCCC2)N(Cc2cccnc2)C(=O)C2COc3ccccc3O2)o1` (configuration not stated), the cytotoxicity is reported as -11.7% (inactive).
With `CCOc1c(OC)cccc1C1CC(=O)Nc2cc(OC)c(OC)cc21` (configuration not stated) the cytotoxicity was 7.3% (inactive).
In the case of `CC(C)NC(=O)Cn1c(SCC(=O)N2CCc3ccccc3C2)nc2ccccc21`, the cytotoxicity is reported as 129% (active).
In the case of `Cc1ccc(S(=O)(=O)NC(=O)Nn2c(C)nnc2C)cc1`, the cytotoxicity is reported as -7.7% (inactive).
With `Clc1cc(Cl)c2nc(N3CCCCC3)sc2c1` the cytotoxicity was -1.2% (inactive).
With `CN1/C(=C\C(=O)c2ccco2)C(C)(C)c2ccccc21` the cytotoxicity was -14.9% (inactive).
In the case of `CSC1=NCCN1C(=O)c1cccs1`, the cytotoxicity is reported as 2% (inactive).
In the case of `CCOC(=O)c1ccccc1NC(=O)c1cccs1`, the cytotoxicity is reported as -6% (inactive).
For `Cc1cc(C)n(-c2nnc3n2N=C(c2ccccc2)CS3)n1`, the cytotoxicity was -0.3% (inactive).
With `COc1ccccc1NC(=O)N(Cc1ccco1)Cc1cc2cccc(C)c2[nH]c1=O` the cytotoxicity was 0.1% (inactive).
For `CC(c1ccco1)N(C(=O)CSc1ccc(Br)cc1)c1ccccn1` (configuration not stated), the cytotoxicity was 9.1% (inactive).
In the case of `CCOC(=O)c1ccc(NC(=O)C23CCC(C)(C(=O)O2)C3(C)C)cc1` (configuration not stated), the cytotoxicity is reported as -7.6% (inactive).
With `c1ccc(-c2csc(Nc3cccnc3)n2)nc1` the cytotoxicity was 3.7% (inactive).
With `COc1cc(C(=O)Nc2ccccn2)cc(OC)c1OC` the cytotoxicity was 5.4% (inactive).
For `O=C(O)c1ccccc1C(=O)N1CCN(c2cccc(Cl)c2)CC1`, the cytotoxicity was 6.7% (inactive).
For `O=C(Nc1nc(-c2cc3ccccc3oc2=O)cs1)c1ccco1`, the cytotoxicity was 85% (active).
For `Cc1ccccc1CSc1ncc(C#N)c(N)n1`, the cytotoxicity was -10.1% (inactive).
For `O=C(Nc1ccc(N2CCCCC2)cc1)c1ccc(F)cc1`, the cytotoxicity was 23.5% (inactive).
In the case of `O=C(CCNc1n[nH]c(=O)[nH]c1=O)N1CCOCC1`, the cytotoxicity is reported as -0.4% (inactive).
With `CC1=C(C(N)=O)C(c2cccnc2)n2nc(-c3cccc(C)c3)nc2N1` (configuration not stated) the cytotoxicity was -15.3% (inactive).
For `COc1cc(CO)cc(Br)c1OCC(=O)O`, the cytotoxicity was -22.6% (inactive).
In the case of `Nc1c(C(=O)NC2CCCC2)c2nc3ccccc3nc2n1/N=C/c1cccnc1`, the cytotoxicity is reported as 62.6% (active).
With `CC(Oc1ccc(Cl)cc1Cl)C(=O)NCCCn1ccnc1` (configuration not stated) the cytotoxicity was -1.6% (inactive).
In the case of `COc1ccc(C(N)=O)cc1N`, the cytotoxicity is reported as -18.1% (inactive).
For `O=C(Nc1cccc2cccnc12)c1ccc(Br)o1`, the cytotoxicity was 5.6% (inactive).
With `CCOc1ccc(-c2nc(N)ncc2-c2ccccc2)c(O)c1` the cytotoxicity was 2.3% (inactive).
For `Cc1cc(=O)[nH]c(SCC2COC3(CCCCC3)O2)n1` (configuration not stated), the cytotoxicity was -12.2% (inactive).
With `CCOC(=O)c1c(N)n[nH]c1-c1ccc(OC)cc1` the cytotoxicity was 2.4% (inactive).
For `COc1ccc(CCNC(=O)CN2C(=O)c3ccccc3S2(=O)=O)cc1OC`, the cytotoxicity was 0.7% (inactive).
For `CC1(C)CC(=O)C2=C(C1)N(CCN1CCOCC1)C1=C(C(=O)CC(C)(C)C1)C2c1cccc(Cl)c1`, the cytotoxicity was 3.8% (inactive).
With `Cn1nnc(NC(=O)c2ccc(C(C)(C)C)cc2)n1` the cytotoxicity was -6.6% (inactive).
With `COc1ccc(-n2c(NC(=O)c3ccco3)c(C#N)c3nc4ccccc4nc32)cc1` the cytotoxicity was 5.6% (inactive).
In the case of `O=C(Cc1ccc(Cl)cc1)NCCN1CCCC1`, the cytotoxicity is reported as 1.5% (inactive).
For `Cc1ccc2c(c1)CC1(CN2C)C(=O)OC2(CCCCC2)OC1=O`, the cytotoxicity was -5.7% (inactive).
With `C=CCn1c(SCn2nnc3ccccc3c2=O)nnc1-c1ccc(F)cc1` the cytotoxicity was -0.2% (inactive).
In the case of `Cc1cccc(S(=O)(=O)C(C#N)c2nc3ccccc3nc2N2CCCC2)c1` (configuration not stated), the cytotoxicity is reported as -7.1% (inactive).
With `Cc1ccc2c(c1)c1c(n2CC(O)Cn2c(C)nc3ccccc32)/C(=N\O)CCC1` (configuration not stated) the cytotoxicity was 113% (active).
With `COc1ccccc1C(=O)OCC(=O)Nc1ccc(OC(F)F)cc1` the cytotoxicity was 5.1% (inactive).
In the case of `O=C(c1ccccc1)N(Cc1ccc(F)cc1)C1CCS(=O)(=O)C1` (configuration not stated), the cytotoxicity is reported as -9.7% (inactive).
For `COc1ccc(C(=O)N2CCN(S(=O)(=O)c3ccc(C)cc3C)CC2)cc1OC`, the cytotoxicity was 2.4% (inactive).
For `CCCNC(=O)NC(=O)COC(=O)c1ccc(OC)c(S(=O)(=O)N2CCCc3ccccc32)c1`, the cytotoxicity was 0.1% (inactive).
In the case of `CCn1nc(NC(=O)c2ccncc2)c2cc3ccc(C)cc3nc21`, the cytotoxicity is reported as -0.2% (inactive).
For `Cc1nc(SCC#N)c2c3c(sc2n1)CCC3`, the cytotoxicity was -19% (inactive).
With `c1ccc(-c2nnc(N3CCN(c4ccccn4)CC3)c3ccccc23)cc1` the cytotoxicity was 5.2% (inactive).
In the case of `Cc1ccccc1-c1cc(-c2ccccc2O)n[nH]1`, the cytotoxicity is reported as 25.4% (inactive).
With `COc1ccc(-c2nnc(SCC(=O)Nc3cc(C)on3)n2C)cc1OC` the cytotoxicity was -16.6% (inactive).
With `O=C(CSc1nnc(-c2ccc(O)cc2)n1Cc1ccco1)c1cccs1` the cytotoxicity was -1.1% (inactive).
With `O=C1C(=O)N(Cc2ccco2)C(c2cccc(Cl)c2)/C1=C(\O)c1ccc2c(c1)OCCO2` (configuration not stated) the cytotoxicity was 3.5% (inactive).
In the case of `CCOCCCNS(=O)(=O)c1ccc2c(c1)CCN2C(=O)CC`, the cytotoxicity is reported as -23.1% (inactive).
In the case of `COCCn1nnnc1C(c1ccc(OC)cc1OC)N1CCN(c2ccccc2)CC1` (configuration not stated), the cytotoxicity is reported as -2% (inactive).
With `O=C(CN1C(=O)C2CC=C(Cl)CC2C1=O)N1CCOCC1` (configuration not stated) the cytotoxicity was -3.5% (inactive).
In the case of `COc1ccc(CCNC(=O)Cn2c(-c3nonc3N)nc3ccccc32)cc1OC`, the cytotoxicity is reported as 6.6% (inactive).
In the case of `CCOC(=O)C1CCN(C(=O)CN(Cc2ccc(Cl)cc2)S(C)(=O)=O)CC1`, the cytotoxicity is reported as -1% (inactive).
For `O=C(c1cccs1)N1CCC(c2ccccc2)C1` (configuration not stated), the cytotoxicity was 5.4% (inactive).
With `CCCNC(=O)c1[nH]c(C)c(C(C)=O)c1C` the cytotoxicity was 2% (inactive).
For `CC1(C)CC(=O)C(C=Nc2ccccc2)=C(O)C1`, the cytotoxicity was 2% (inactive).
For `CN(Cc1ccccc1)C(=O)CCS(=O)(=O)c1ccc2c(c1)n(C)c(=O)c(=O)n2C`, the cytotoxicity was -7% (inactive).
With `CC1=CC(C)(C)N2C(=O)C3(C(C#N)=C(N)Oc4cc(O)ccc43)c3cccc1c32` (configuration not stated) the cytotoxicity was 68.4% (active).
With `Cc1nc(N2CCC(C(N)=O)CC2)c2nnn(Cc3ccccc3)c2n1` the cytotoxicity was 4.3% (inactive).
In the case of `CCOC(=O)C1=C(CSc2nc3c(cc2C#N)CN(C)CC3)OC(N)=C(C#N)C1c1ccccc1` (configuration not stated), the cytotoxicity is reported as 3.4% (inactive).
In the case of `Oc1ccccc1-c1cc(-c2cccc(F)c2)n[nH]1`, the cytotoxicity is reported as 3.1% (inactive).
With `O=C(C1CCN(S(=O)(=O)c2ccc(Br)s2)CC1)N1CCc2ccccc21` the cytotoxicity was 10.9% (inactive).
For `Cc1ccc2c(c1)c1c(n2CC(O)Cn2nc(C)c(Br)c2C)C(=O)CCC1` (configuration not stated), the cytotoxicity was -7.3% (inactive).
In the case of `COc1ccccc1C1NC(=O)CS1` (configuration not stated), the cytotoxicity is reported as -18.6% (inactive).
With `COc1ccc2nc(Nc3nc(C)c(C(C)=O)s3)sc2c1` the cytotoxicity was 18.2% (inactive).
With `O=C(O)c1cc(S(=O)(=O)N2CCCCCC2)ccc1Cl` the cytotoxicity was -1.3% (inactive).
With `CCOC(=O)c1sc(NC(=O)CSc2nnc(-c3ccco3)n2CC)c(C(=O)OCC)c1C` the cytotoxicity was 31.5% (inactive).
For `C=CCN1C(=O)c2ccccc2Sc2ccc(C(=O)N3CCN(C)CC3)cc21`, the cytotoxicity was -17.1% (inactive).
